Active and inactive are the calls of the source. How the source made its calls: active means hit-call score of the fitted dose curve at least 0.9, where 1 is the maximum; inactive means score below 0.9.
Experiments:
Settings in all cases: mRNA level, 48 h; actives raise or lower the signal
[1] = read-out: Cyclin D1 (CCND1), CCND1 (gene 595); experiment: LTEA_HepaRG_CCND1: Life Technologies and Expression Analysis (LTEA) Assay for Cyclin D1 (CCND1) using HepaRG (AID 2283451);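 on AC50: TaqMan qRT-PCR transcript level normalised to ACTB GAPDH and POLR2A housekeeping genes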
Summary of the method: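 qRT-PCR (Fluidigm 96.96 array) read-out of transcript level, housekeeping-normalized (ACTB/GAPDH/POLR2A). HepaRG cells, 48 h chemical exposure, 8-point half-log series from 100 uM, 0.5% DMSO vehicle; gain or loss relative to DMSO baseline.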

[2] = read-out: catalase (CAT), CAT (gene 847); experiment: LTEA_HepaRG_CAT: Life Technologies and Expression Analysis (LTEA) Assay for catalase (CAT) using HepaRG (AID 2283452)
Summary of the method: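 HepaRG cells in serum-free induction medium, 0.5% DMSO vehicle, exposed 48 h in duplicate over 8 half-log concentrations from 100 uM. CAT mRNA measured by qRT-PCR, normalized to ACTB, GAPDH, POLR2A; bidirectional fit versus DMSO.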

[3] = read-out: flavin-containing dimethylaniline monooxygenases 3 (FMO3), FMO3 (gene 2328); experiment: LTEA_HepaRG_FMO3: Life Technologies and Expression Analysis (LTEA) Assay for flavin-containing dimethylaniline monooxygenases 3 (FMO3) using HepaRG (AID 2283453)
Summary of the method: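 Differentiated HepaRG cells in serum-free induction medium, exposed 48 h in duplicate to 8 half-log concentrations up to 100 uM in 0.5% DMSO. FMO3 mRNA by qRT-PCR, normalized to ACTB, GAPDH, POLR2A; bidirectional fit vs DMSO.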

[4] = read-out: Cytochrome P450 (CYP1A1), CYP1A1 (gene 1543); experiment: LTEA_HepaRG_CYP1A1: Life Technologies and Expression Analysis (LTEA) Assay for Cytochrome P450 (CYP1A1) using HepaRG (AID 2283454)
Summary of the method: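 qRT-PCR read-out: CYP1A1 transcript normalized to three housekeeping genes, fitted bidirectionally against 0.5% DMSO vehicle baseline. Human HepaRG cells, 48 h chemical exposure, 8-point half-log series topping at 100 uM.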

[5] = read-out: CFLAR gene, CFLAR (gene 8837); experiment: LTEA_HepaRG_CFLAR: Life Technologies and Expression Analysis (LTEA) Assay for CFLAR gene using HepaRG (AID 2283455)
Summary of the method: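 Differentiated HepaRG cells in serum-free induction medium were exposed 48 h in duplicate to eight half-log concentrations up to 100 uM in 0.5% DMSO; mRNA measured by TaqMan qRT-PCR, normalized to ACTB, GAPDH, POLR2A; bidirectional fitting versus DMSO.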

[6] = read-out: Forkhead box O1 (FOXO1), FOXO1 (gene 2308); experiment: LTEA_HepaRG_FOXO1: Life Technologies and Expression Analysis (LTEA) Assay for Forkhead box O1 (FOXO1) using HepaRG (AID 2283456)
Summary of the method: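 Differentiated HepaRG cells, in serum-free induction medium with 0.5% DMSO, exposed 48 h in duplicate to 8-point half-log series from 100 uM. FOXO1 mRNA measured by TaqMan qRT-PCR, normalized to ACTB, GAPDH, POLR2A; bidirectional fit versus DMSO.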

[7] = read-out: growth arrest and DNA damage 45 (GADD45A), GADD45A (gene 1647); experiment: LTEA_HepaRG_GADD45A: Life Technologies and Expression Analysis (LTEA) Assay for growth arrest and DNA damage 45 (GADD45A) using HepaRG (AID 2283458)
Summary of the method: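 Cells plated and cultured 48 h, switched to serum-free induction medium, then dosed for 48 h (100 uM top, half-log dilutions, 0.5% DMSO). RNA was isolated and transcript measured by Fluidigm qRT-PCR.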

[8] = read-out: Forkhead box O3 (FOXO3), FOXO3 (gene 2309); experiment: LTEA_HepaRG_FOXO3: Life Technologies and Expression Analysis (LTEA) Assay for Forkhead box O3 (FOXO3) using HepaRG (AID 2283459)
Summary of the method: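 Differentiated human HepaRG cells, 48 h post-plating, exposed in duplicate for 48 h in serum-free induction medium; 8-point half-log series from 100 uM in 0.5% DMSO. FOXO3 mRNA by TaqMan qRT-PCR, normalized to ACTB/GAPDH/POLR2A; bidirectional fit versus DMSO.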

[9] = read-out: ABC Transporter (ABCB1), ABCB1 (gene 5243); experiment: LTEA_HepaRG_ABCB1: Life Technologies and Expression Analysis (LTEA) Assay for ABC Transporter (ABCB1) using HepaRG (AID 2283460)
Summary of the method: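 HepaRG cells exposed in duplicate for 48 h in serum-free induction medium to eight half-log concentrations up to 100 uM in 0.5% DMSO. ABCB1 mRNA quantified by qRT-PCR, normalised to ACTB, GAPDH and POLR2A; fitted bidirectionally versus DMSO.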

[10] = read-out: growth arrest and DNA damage 45 (GADD45B), GADD45B (gene 4616); experiment: LTEA_HepaRG_GADD45B: Life Technologies and Expression Analysis (LTEA) Assay for growth arrest and DNA damage 45 (GADD45B) using HepaRG (AID 2283461)
Summary of the method: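 qRT-PCR read-out (Fluidigm TaqMan, housekeeping-normalized) of mRNA change in human HepaRG cells after 48 h chemical exposure; 8-point curve, top 100 uM, half-log steps, 0.5% DMSO vehicle; gain or loss fitted relative to DMSO baseline.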

[11] = read-out: ABC Transporter (ABCC3), ABCC3 (gene 8714); experiment: LTEA_HepaRG_ABCC3: Life Technologies and Expression Analysis (LTEA) Assay for ABC Transporter (ABCC3) using HepaRG (AID 2283462)
Summary of the method: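 qRT-PCR read-out of ABCC3 transcript, normalized to three housekeeping genes (ACTB, GAPDH, POLR2A), after 48 h chemical exposure of human HepaRG cells. Eight half-log concentrations, highest 100 uM, in 0.5% DMSO; gain or loss fitted relative to DMSO baseline.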

[12] = read-out: ABC Transporter (ABCB11), ABCB11 (gene 8647); experiment: LTEA_HepaRG_ABCB11: Life Technologies and Expression Analysis (LTEA) Assay for ABC Transporter (ABCB11) using HepaRG (AID 2283463)
Summary of the method: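 Differentiated human HepaRG cells in serum-free induction medium, dosed in duplicate for 48 h. Eight-point half-log series from 100 uM in 0.5% DMSO; ABCB11 mRNA by qRT-PCR, normalized to ACTB, GAPDH, POLR2A, fitted bidirectionally versus DMSO.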

[13] = read-out: ABC Transporter (ABCC2), ABCC2 (gene 1244); experiment: LTEA_HepaRG_ABCC2: Life Technologies and Expression Analysis (LTEA) Assay for ABC Transporter (ABCC2) using HepaRG (AID 2283464)
Summary of the method: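 qRT-PCR (TaqMan, Fluidigm array) read-out of ABCC2 mRNA, normalized to three housekeeping genes. Differentiated HepaRG cells were treated 48 h in serum-free induction medium with 8-point half-log series from 100 uM in 0.5% DMSO; curves fitted bidirectionally relative to DMSO.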

[14] = read-out: Broad substrate specificity ATP-binding cassette transporter ABCG2 (Homo sapiens) (UniProt Q9UNQ0); experiment: LTEA_HepaRG_ABCG2: Life Technologies and Expression Analysis (LTEA) Assay for ABC Transporter (ABCG2) using HepaRG (AID 2283465)
Summary of the method: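 Differentiated HepaRG cells were exposed for 48 h in serum-free induction medium to 8 half-log concentrations, top 100 uM, in 0.5% DMSO. ABCG2 mRNA was measured by qRT-PCR, normalized to ACTB, GAPDH and POLR2A, with bidirectional fitting versus DMSO.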

[15] = read-out: ATP-citrate lyase (ACLY), ACLY (gene 47); experiment: LTEA_HepaRG_ACLY: Life Technologies and Expression Analysis (LTEA) Assay for ATP-citrate lyase (ACLY) using HepaRG (AID 2283466)
Summary of the method: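 Differentiated HepaRG cells exposed 48 h in serum-free induction medium to eight half-log concentrations up to 100 uM in 0.5% DMSO, duplicates. Transcript measured by Fluidigm TaqMan qRT-PCR, normalized to ACTB, GAPDH, POLR2A; bidirectional fit versus DMSO.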

[16] = read-out: Peroxisomal acyl-coenzyme A oxidase 1 (ACOX1) gene, ACOX1 (gene 51); experiment: LTEA_HepaRG_ACOX1: Life Technologies and Expression Analysis (LTEA) Assay for Peroxisomal acyl-coenzyme A oxidase 1 (ACOX1) gene using HepaRG (AID 2283467)
Summary of the method: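 HepaRG cells, plated 48 h then switched to serum-free induction medium, were exposed in duplicate for 48 h to 8-point half-log concentrations up to 100 uM in 0.5% DMSO. ACOX1 mRNA was measured by qRT-PCR, normalized to ACTB/GAPDH/POLR2A, and fitted bidirectionally versus DMSO.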

[17] = read-out: Alkaline Phosphatase, Placental (ALPP) gene, ALPP (gene 250); experiment: LTEA_HepaRG_ALPP: Life Technologies and Expression Analysis (LTEA) Assay for Alkaline Phosphatase, Placental (ALPP) gene using HepaRG (AID 2283468)
Summary of the method: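 qRT-PCR readout of ALPP mRNA (Fluidigm TaqMan), normalized to ACTB/GAPDH/POLR2A, after 48 h chemical exposure of HepaRG cells; 8-point half-log series, top 100 uM, 0.5% DMSO vehicle. Bidirectional curve fit versus DMSO baseline.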

[18] = read-out: Bcl-2 (BAD) gene, BAD (gene 572); experiment: LTEA_HepaRG_BAD: Life Technologies and Expression Analysis (LTEA) Assay for Bcl-2 (BAD) gene using HepaRG (AID 2283469)
Summary of the method: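 Differentiated HepaRG cells were exposed in duplicate in 0.5% DMSO for 48 h to eight-point half-log concentrations up to 100 uM. BAD mRNA was measured by Fluidigm TaqMan qRT-PCR, normalized to ACTB, GAPDH and POLR2A, and fitted bidirectionally against DMSO.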

[19] = read-out: Bcl-2 (BAX) gene, BAX (gene 581); experiment: LTEA_HepaRG_BAX: Life Technologies and Expression Analysis (LTEA) Assay for Bcl-2 (BAX) gene using HepaRG (AID 2283470)
Summary of the method: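 HepaRG (human liver), 48 h exposure, duplicate wells. 8-pt curve, half-log from 100 uM, 0.5% DMSO. BAX transcript by TaqMan qRT-PCR; ACTB/GAPDH/POLR2A normalization; gain or loss vs DMSO baseline.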

Measured: AC50

Sequence of Broad substrate specificity ATP-binding cassette transporter ABCG2 (Homo sapiens) (Q9UNQ0 whole entry, looked up): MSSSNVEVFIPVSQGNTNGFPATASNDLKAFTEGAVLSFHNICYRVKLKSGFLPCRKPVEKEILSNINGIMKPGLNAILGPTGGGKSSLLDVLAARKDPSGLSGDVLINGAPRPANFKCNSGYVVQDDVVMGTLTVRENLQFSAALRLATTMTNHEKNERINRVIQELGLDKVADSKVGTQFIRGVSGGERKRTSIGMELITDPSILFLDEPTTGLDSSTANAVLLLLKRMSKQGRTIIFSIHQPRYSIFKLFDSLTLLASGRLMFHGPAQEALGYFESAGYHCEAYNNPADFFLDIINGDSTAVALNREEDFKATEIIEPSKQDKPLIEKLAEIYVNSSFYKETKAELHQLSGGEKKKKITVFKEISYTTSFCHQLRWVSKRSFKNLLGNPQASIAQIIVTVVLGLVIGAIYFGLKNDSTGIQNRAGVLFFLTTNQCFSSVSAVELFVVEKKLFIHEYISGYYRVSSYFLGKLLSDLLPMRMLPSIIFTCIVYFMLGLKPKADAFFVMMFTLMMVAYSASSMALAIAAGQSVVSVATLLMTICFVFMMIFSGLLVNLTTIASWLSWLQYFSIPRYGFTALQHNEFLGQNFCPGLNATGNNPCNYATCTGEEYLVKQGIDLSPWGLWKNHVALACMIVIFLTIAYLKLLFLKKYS

O=C(O)c1ccccc1-n1cc(C(=O)O)c(=O)c2cc(Nc3c(F)cc(F)cc3Cl)c(Cl)cc21
active: [4] 20.5 µM | [7] 0.00848 µM | [9] 15.5 µM | [13] 10.6 µM | [17] 0.0892 µM
inactive: all other assays above

CC(=O)N1CCN(c2ccc(OC[C@H]3CO[C@](Cn4ccnc4)(c4ccc(Cl)cc4Cl)O3)cc2)CC1
active: [1] 91.1 µM | [2] 13.1 µM | [3] 11.8 µM | [4] 0.698 µM | [5] 74.2 µM | [6] 33.4 µM | [7] 12.5 µM | [8] 77.6 µM | [11] 91.8 µM | [13] 31.1 µM | [14] 4.05 µM | [15] 1.23 µM | [16] 18.1 µM | [19] 11.8 µM
inactive: [10] | [18]

c1ccc(C[n+]2cccc3ccccc32)cc1
inactive: [1] | [5] | [9] | [10] | [13] | [15] | [18]
active: [2] 31.1 µM | [3] 32.6 µM | [4] 36.8 µM | [6] 76.1 µM | [7] 63.7 µM | [8] 50 µM | [11] 23.2 µM | [12] 31.3 µM | [14] 3.93 µM | [16] 22.8 µM | [17] 13 µM | [19] 69.4 µM

OC12N=C(c3ccccc3)SC1Cc1cc(Cl)ccc12 (configuration not stated)
active: [1] 9.92 µM | [2] 16.6 µM | [3] 15.7 µM | [4] 1.21 µM | [5] 5 µM | [8] 4.85 µM | [9] 17 µM | [10] 3.34 µM | [11] 21 µM | [12] 16.7 µM | [14] 16.7 µM | [15] 0.377 µM | [16] 21.1 µM | [17] 35.7 µM
inactive: [6] | [7] | [13] | [18] | [19]

NCc1cccc(C2CCN(C(=O)c3ccc(C#Cc4ccccc4F)o3)CC2)c1
active: [2] 50 µM | [3] 82.7 µM | [4] 12.7 µM | [5] 89.9 µM | [7] 78.9 µM | [9] 50 µM | [12] 78 µM | [13] 90.6 µM | [17] 46.2 µM
inactive: all other assays above

CCCCCc1ccc(N)cc1
active: [4] 28.8 µM
inactive: all other assays above

CN1C(=O)N(c2ccccc2Br)Cc2cnc(Nc3ccc4c(c3)OCC(CO)O4)nc21 (configuration not stated)
inactive: [5] | [8] | [14] | [18]
active: [1] 50 µM | [2] 67.2 µM | [3] 44.8 µM | [4] 12.1 µM | [6] 39.2 µM | [7] 0.0221 µM | [9] 89.9 µM | [10] 81.6 µM | [11] 28.6 µM | [12] 80.3 µM | [13] 77.1 µM | [15] 50 µM | [16] 77.9 µM | [17] 2.93 µM | [19] 12.9 µM

CC[C@H](NC(=O)c1cc(F)ccc1NS(=O)(=O)c1cccc2cccnc12)c1ccccc1
active: [2] 59.2 µM | [3] 34 µM | [4] 47.1 µM | [9] 1.34 µM | [12] 47.8 µM | [13] 11.7 µM | [16] 71.3 µM | [19] 9.47 µM
inactive: all other assays above

Cc1cn([C@H]2C[C@H](N=[N+]=[N-])[C@@H](CO)O2)c(=O)[nH]c1=O
inactive: all assays above

CCCCCCCCOC(=O)c1cc(O)c(O)c(O)c1
active: [4] 50 µM | [17] 11.5 µM
inactive: all other assays above
